Results on 70 molecules are retold here after ChEMBL document CHEMBL4513216, “Probing the Open Global Health Chemical Diversity Library for Multistage-Active Starting Points for Next-Generation Antimalarials” (ACS Infect Dis, 2020).

Screen size: about 69,000 compounds; about 8,600 (12%) showed an effect of 50% or more. The entries come from a sample that favours strong results as a whole.

The assay relates to Plasmodium berghei. Nature of the assay: Screen against P. berghei liver stage (PbLuc), transformed with Luciferase, at 10uM. As to conditions: tested at 10 uM. It is filed as functional, HepG2.
As to `O=C(CCC1CCCO1)NCCCC(=O)Nc1ccc(Cl)cc1` (stereo not given), the INHIBITION was found to be 36.8%.
Turning to `Cn1ccc(CN2CCC3(CC2)CC(Nc2cnccn2)CO3)n1` (stereo not given), the INHIBITION is 46.7%.
`Cn1cc(C(=O)N2CCCC(c3ccncc3)C2)cn1` (stereo not given): the INHIBITION is on record as -16.5%.
Take `Cc1ccc(CNCc2nnc3n2CC(C(F)(F)F)CC3)cc1` (stereo not given): the INHIBITION is 45.1%.
As to `CN(C(=O)c1ccc(C#N)cc1)C1CCN(c2ccccn2)CC1`, the INHIBITION is -39.5%.
To `CN(C)CC(=O)N1CCC2(CC1)Cc1ccccc1CN(C)C2=O` belongs 18.6%; to `Cc1ccc(C(=O)N2C[C@H]3CCC[C@@]3(COc3ccccn3)C2)nc1`, -10.2%.
On to `CN1CCN(Cc2cscn2)CC(C(=O)N(C)C)C1` (stereo not given), for which the INHIBITION was determined as 43.8%.
Regarding `O=S(=O)(Nc1ccc2c(c1)OCCO2)N1CCCCC1`, the INHIBITION is recorded as 8.44%.
The figure for `CC(C)OCc1ncn2c1CN(CC1CC1)CCC2` is 66%.
With `O=C(NCc1nnc2n1CCC2)N(Cc1ccc(F)cc1)C1CC1`, the INHIBITION turned out to be 50.4%.
With `Clc1ccc(OCCc2cc(C3CCN(c4ncccn4)C3)n[nH]2)cc1` (stereo not given), the INHIBITION is listed as 36.22%.
As to `Cc1cccc(OCCC(=O)N(C)CCNS(C)(=O)=O)c1C`, the INHIBITION is 7.11%.
The figure for `CCC(=O)N1CCN(S(=O)(=O)c2cccc(F)c2)[C@H]2CS(=O)(=O)C[C@H]21` is 32.2%; for `Cc1n[nH]c(C2CN(C(=O)c3cc4c(s3)CCC4)CCO2)n1` (stereo not given) it is 0.914%; for `CCN(CCNC(=O)c1cccnc1OCCOC)C1CC1` it is 34.7%.
Turning to `CN1CCN(c2ccc(F)cc2C(N)=O)CC1`, the INHIBITION is recorded as 58.7%.
Take `CC(=O)c1cn(CCC(=O)NCCCC(=O)O)c2ccccc12`: the INHIBITION is listed as -10.2%.
Regarding `CSCCCN1CCC(c2nnc(Cn3ccnc3)n2C2CC2)CC1`, the INHIBITION is -79.3%.
On to `CCn1c(=NC(=O)CSCC(=O)Nc2nccs2)sc2ccccc21`, for which the INHIBITION came to 88.1%.
Consider `CNc1nc(C2CCCCN2C(=O)COC)nc2c1CN(C)CC2` (stereo not given), for which the INHIBITION was found to be 38.2%.
As for `COC(=O)Cn1c(=O)[nH]c2cn(-c3cccc(C)c3)c(=O)n21`, the INHIBITION was found to be -9.39%.
To `Cn1cc(C2CCCN2Cc2csc(-c3ccccc3)n2)cn1` (stereo not given) belongs -38.2%; to `CCOC(=O)COc1ccc(C(C)=O)c(O)c1`, 38.2%; to `CNS(=O)(=O)c1cccc(C(C)NCc2ccc(C)c(C)c2)c1` (stereo not given), 62.8%.
On to `Cc1nn(C)c2ncnc(NCc3nncn3C3CCCCC3)c12`, for which the INHIBITION is listed as -58.1%.
To `CCOCCCNC(=O)Cc1cccs1` belongs 30.8%.
As for `COC(=O)CC(NC(=O)c1cccc(CS(C)(=O)=O)c1)c1cccs1` (stereo not given), the INHIBITION is reported as 71.2%.
Regarding `Cc1nn(C)c(C)c1C(C)NC(=O)Nc1cccnc1N1CCCC1` (stereo not given), the INHIBITION worked out at 11.6%.
Turning to `CN1CCCN(C(=O)c2csc3nc(-c4ccc(Cl)cc4)cn23)CC1`, the INHIBITION is reported as 43.6%.
Turning to `COc1ccc(CN2CCC3(CCN(c4cccnc4)C3=O)C2)cc1` (stereo not given), the INHIBITION is listed as 8.67%.
As to `CC(C)C(=O)N1CCC(n2nc(-c3ccco3)ccc2=O)CC1`, the INHIBITION is on record as 61.7%.
Turning to `COCCN1CCN(C(C(=O)O)c2ccc(SC)cc2)CC1` (stereo not given), the INHIBITION is listed as 49.4%.
Regarding `CCn1cc(CN2CCN(Cc3cccc(OC)c3)C(=O)C2)cc1C#N`, the INHIBITION is listed as 56.3%.
With `Cn1cccc1C(O)CNC(=O)c1ccc(C(F)(F)F)cc1` (stereo not given), the INHIBITION is -118%.
In the case of `CN(C)C(=O)c1ccn(COc2ccccc2Cl)n1`, the INHIBITION is given as -28%.
As for `COc1cccc(-n2nnc(C(=O)N3CCN(C)CC3C)c2C)c1` (stereo not given), the INHIBITION is listed as 68.3%.
As for `Cc1nc(C)n(CC2CCCN(CCCc3ccccc3)C2)n1` (stereo not given), the INHIBITION is on record as 44.3%.
Take `CN(C(=O)Cc1coc(-c2cccs2)n1)C1(C#N)CCC1`: the INHIBITION was 27.9%.
For the molecule `Cc1ccc(C(=O)NCc2cccnc2N(C)C)s1`, the INHIBITION amounted to -85%.
Regarding `Cc1[nH]c2ccccc2c1-c1ccnc(N[C@H](CO)CC(C)C)n1`, the INHIBITION is on record as 56%.
With `O=C(NCc1cc[nH]n1)NCC(c1ccccc1)N1CCOCC1` (stereo not given), the INHIBITION turned out to be 15.8%.
Turning to `Cc1cc(CNc2cncc(C(=O)N(C)C)n2)c2[nH]c(C)c(C)c2c1`, the INHIBITION turned out to be 29.7%.
To `CC(NCCN1CCC(N(C)C)CC1)c1ccc(F)cc1N(C)C` (stereo not given) belongs 40.6%.
Regarding `c1ccc(CO[C@H]2CC[C@H]3[C@H]2OCCN3CCN2CCCCC2)nc1`, the INHIBITION worked out at 40.3%.
Regarding `COCC(=O)NC[C@]12COC[C@H]1CN(c1ncc(F)cn1)C2`, the INHIBITION is listed as -22.1%.
Consider `CCCC(C)N(C)C(=O)c1nc(S(C)(=O)=O)n2ccccc12` (stereo not given), for which the INHIBITION is given as -8.95%.
For the molecule `COCCCS(=O)(=O)N1CCN(c2cccc(O)c2)CC1`, the INHIBITION came to 14.6%.
Turning to `CCCc1cc(=O)[nH]c(SCc2ccccn2)n1`, the INHIBITION worked out at 3.93%.
Consider `c1ccc(N2CCC(NCCc3ccc(-n4cccn4)cc3)CC2)nc1`, for which the INHIBITION turned out to be -15.3%.
The figure for `O=C([C@@H]1CC[C@@H]2[C@@H](CCN2CCOCc2ccccc2)O1)N1CCCC1` is 32.1%; for `CCN(CC)C(=O)c1ccn(COc2ccc(F)cc2F)n1` it is -3.93%.
Consider `Cn1ncc2c(N[C@@H]3CS(=O)(=O)C[C@H]3O)nc(C(C)(C)C)nc21`, for which the INHIBITION was 54.4%.
On to `O=C(Cn1cccn1)N(CCO)CCSc1ccc(Cl)cc1`, for which the INHIBITION worked out at 24.7%.
On to `Cc1nn(C)c(C)c1S(=O)(=O)N1C[C@@H]2C[C@@H](C)O[C@@H]2C1`, for which the INHIBITION is listed as 8.74%.
Regarding `Cc1nc(C2CCCN2CCCS(=O)(=O)N(C)C)no1` (stereo not given), the INHIBITION was 54.3%.
As to `CCOCCNC(=O)[C@@H]1CCCN1c1nccc(Nc2ccccc2)n1`, the INHIBITION was found to be 6.55%.
Take `CN(Cc1cn(CC2CCNCC2)nn1)CC1CCCCO1` (stereo not given): the INHIBITION was -1.04%.
Take `Cc1ccc([C@@H]2CN(S(=O)(=O)Cc3ccccc3)C[C@H]2N(C)C)cc1`: the INHIBITION was 55.2%.
Regarding `CCc1cc2c(N3CCCC(c4ccn[nH]4)C3)ncnc2s1` (stereo not given), the INHIBITION was -1.76%.
As for `Cc1ccc(NS(=O)(=O)c2cnn(Cc3ccccc3)c2)c(C(=O)O)c1`, the INHIBITION was 51.6%.
In the case of `CN(Cc1nc(Cc2cccc(F)c2)no1)C1CCOCC1`, the INHIBITION is -24.2%.
Regarding `Cc1cc(S(=O)(=O)N2CCCc3ccccc32)sc1C(=O)O`, the INHIBITION was determined as 37.1%.
In the case of `Cc1nn(CCNc2ncnc3c2NC(=O)CN3)c(C)c1Cl`, the INHIBITION is recorded as 42.4%.
Turning to `Nc1nc2c(c(N3CCCC3)n1)CCN(Cc1ccccn1)CC2`, the INHIBITION is 41.5%.
To `CCc1nc(Nc2ccc(C(=O)NC)cc2)c2c(n1)c(C)nn2CC` belongs 18.85%; to `Cc1ncccc1NC(=O)[C@@H]1C[C@@H]2CCN(Cc3cccs3)C[C@H]2O1`, 8.93%.
Take `CN1CCC(N(Cc2ccco2)S(=O)(=O)c2ccc(Br)cc2Cl)CC1`: the INHIBITION was 61.2%.
Take `Cc1cccc(Cn2c3c(ccc2=O)CCN(Cc2ccoc2)CC3)n1`: the INHIBITION was found to be 8.47%.
For `CN(Cc1cn2ccccc2n1)C1CCCN(c2cccnn2)C1` (stereo not given), the INHIBITION stood at 16.7%.
